Experimental data: PubChem BioAssay (NCATS)
Several values for one entry are separate records, joined by “and”; a condition that tells them apart may be missing. Equal values may be shown once. Results filed as inconclusive are left out. For some assays here: Entries with a potency or affinity are not part of this list. Activity calls are given as the source filed them. Unless noted, how the calls were made is not given here.

Legend:
[1] = qHTS profiling for inhibitors of Plasmodium falciparum (3D7) proliferation (AID 743322);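 further: infected erythrocytes exposed to compound for 72 h before lysis; 100% = DMSO vehicle wells and 0% = 0.29 µM artemisinin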; conditions: P. falciparum 3D7 proliferation; at 28.7 µM (top of the series)
Method in brief: (§1)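 Erythrocytes infected with P. falciparum (0.3% parasitemia, 2.5% hematocrit) incubated with compounds 72 h at 37 C, 5% CO2. Lysis with saponin/Triton buffer containing SYBR Green I, overnight at room temperature in the dark; DNA fluorescence (485/535 nm) normalised to 0.29 uM artemisinin and DMSO.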

[2] = qHTS profiling for inhibitors of Plasmodium falciparum (DD2) proliferation (AID 743323); conditions: lower = more inhibition; at 28.7 µM (top of the series)
Method in brief: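 Parasite DNA quantified by SYBR Green fluorescence (ex 485, em 535 nm) after saponin/Triton lysis and overnight dark incubation. Cultures: 0.3% parasitemia, 2.5% hematocrit, 72 h, 37 C; data scaled between DMSO and 0.29 uM artemisinin.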

[3] = qHTS profiling for inhibitors of Plasmodium falciparum (HB3) proliferation (AID 743324; active means well fitted curve in the direction sought with a large enough effect; an effect the other way counts as inactive or inconclusive;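 further: 100% = DMSO vehicle wells and 0% = artemisinin-treated control wells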); conditions: Plasmodium falciparum HB3 blood-stage proliferation; at 28.7 µM (top of the series)
Method in brief: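 P. falciparum HB3 grown in erythrocytes (0.3% parasitemia, 2.5% hematocrit final) with compound for 72 h at 37 C, 5% CO2. Parasite DNA detected by SYBR Green after saponin/triton lysis overnight; normalized to 0.29 uM artemisinin and DMSO.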

[4] = qHTS profiling of the MIPE4 collection as inhibitors of Plasmodium falciparum (3D7) proliferation (AID 743344);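 further: scaled between DMSO vehicle wells and 0.29 µM artemisinin as full inhibition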; conditions: P. falciparum 3D7 in erythrocytes, SYBR Green DNA fluorescence, 72 h; at 28.5 µM (top of the series) unless noted
Method in brief: as §1

[5] = qHTS profiling of the MIPE4 collection as inhibitors of Plasmodium falciparum (DD2) proliferation (AID 743345); conditions: P. falciparum Dd2 in erythrocytes, SYBR Green DNA, 72 h; at 28.5 µM (top of the series) unless noted
Method in brief: as §1

[6] = qHTS profiling of the MIPE4 collection as inhibitors of Plasmodium falciparum (DD2) proliferation (Rep 2) (AID 743346); conditions: P. falciparum Dd2 in erythrocytes, SYBR Green DNA, 72 h; at 28.5 µM (top of the series) unless noted
Method in brief: as §1

[7] = qHTS profiling of the MIPE4 collection as inhibitors of Plasmodium falciparum (HB3) proliferation (AID 743347);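 further: plate controls were DMSO vehicle wells for no effect and artemisinin wells for full effect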; conditions: P. falciparum HB3 in erythrocytes, SYBR Green DNA, 72 h; at 28.5 µM (top of the series) unless noted
Method in brief: as §1

[8] = qHTS Assay for Identifying Gametocytocidal Compounds (AID 743244; active means well fitted curve in the direction sought with a large enough effect; an effect the other way counts as inactive or inconclusive; further: potency means the concentration at half of the fitted maximal effect;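 on max response: on the % scale 0 is the no-effect control and ±100 the full control effect; actives lower the fluorescent signal which means gametocytes are killed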); conditions: P. falciparum 3D7 stage III-V gametocytes, alamarBlue, 72 h; max response: stronger effect = lower value
Method in brief: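 P. falciparum 3D7 stage III–V gametocytes (20,000 cells/well) were exposed to compounds for 72 h at 37 °C, 5% CO2. AlamarBlue was then added for 24 h; decreased resorufin fluorescence (Ex 525/Em 598 nm) indicated loss of viability.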

[9] = Ebola virus entry assay, green fluorescence channel
[10] = Ebola virus entry assay, blue channel fluorescence
[11] = Ebola virus entry assay, ratio channel
[12] = Ebola virus entry assay, reporter ratio channel; AC50: Channel type: primary unless noted; outcome: Channel type: primary unless noted
[13] = Ebola virus entry assay, blue channel (ratio component)
[14] = qHTS assay for cell viability of HEK293 cells (AID 743288; active means well fitted curve in the direction sought with a large enough effect; an effect the other way counts as inactive or inconclusive; further: on the % scale 0 is the no-effect control and ±100 the full control effect; nearly all actives have a fitted effect of over 50% in size); conditions: ATP luminescence (CellTiter-Glo), 18 h; max response: stronger effect = lower value
Method in brief: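 HEK293 parental, 2,000 cells/well; ≥5 h pre-incubation 37 C; pintool compound addition; 18 h, 37 C; CellTiter-Glo 30 min RT; luminescence read.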

[15] = qHTS assay for cell viability of the p53RE-bla HCT-116 cell line (AID 743292; active means well fitted curve in the direction sought with a large enough effect; an effect the other way counts as inactive or inconclusive; further: potency means the concentration at half of the fitted maximal effect; nearly all actives have a fitted effect of over 55% in size)
Method in brief: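 Intracellular ATP of p53RE-bla HCT-116 cells measured by luciferase luminescence following 16 h compound incubation at 37 C; DMSO-only wells served as vehicle controls.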
Wherever efficacy is given: 0% is about no effect.

## CN(C)CCN(C)CCc1ccc(Cl)c(Cl)c1
[1]
  remaining parasite growth % (stronger effect = lower value): 55.4%
[2]
  activity, percent of control: 25%
[3]
  remaining proliferation (% of control), lower = more inhibition: 36.8%
[4]
  parasite growth, % of DMSO control: 50%
[5]
  parasite growth remaining, % of DMSO control (lower = more inhibition): 32%
[6]
  parasite growth, % of control (lower = inhibition): 18.2%
[7]
  growth, % of control: 72.7%

## CCC1(C2=NCCN2)Cc2ccccc2O1 (stereo unspecified)
[8]
  max response: -5.65% (inactive) and 15.9% (inactive)
[9]
  efficacy: 28% (inactive)
[10]
  outcome: inactive
[11]
  outcome: inactive
[12]
  outcome: inactive
[13]
  outcome: inactive

## O=c1oc2ccccc2c(O)c1C(CC(O)c1ccc(-c2ccc(Br)cc2)cc1)c1ccccc1 (stereo unspecified)
[8]
  max response: -15.4% (inactive)
[14]
  max response: -5.59% (inactive)
[15]
  Potency: 31.6 µM (active)
[9]
  efficacy: 92.1% (inactive)
[10]
  outcome: inactive
[11]
  outcome: inactive
[12]
  outcome: inactive
[13]
  outcome: inactive

## Clc1ccc(COC(Cn2ccnc2)c2ccc(Cl)cc2Cl)cc1 (stereo unspecified)
[8]
  Potency: 10 µM (active)
[14]
  max response: -21% (inactive)
[9]
  efficacy: -214% (inactive)
[10]
  AC50: 10 µM (active)
[11]
  AC50: 3.55 µM (active)
[12]
  AC50: 3.55 µM (active)

## COC[C@H]1OC(=O)c2coc3c2[C@@]1(C)C1=C(C3=O)C2CCC(=O)[C@@]2(C)C[C@H]1OC(C)=O (stereo partly specified)
[8]
  max response: 9.51% (inactive)
[1]
  remaining parasite growth % (stronger effect = lower value): 74.1%
[2]
  activity, percent of control: 57.9%
[3]
  remaining proliferation (% of control), lower = more inhibition: 74%

## O=C(O)C(=O)c1cn(Cc2ccccc2)c2ccc(-c3ccc(OC(F)(F)F)cc3)cc12
[8]
  max response: 14.9% (inactive)
[1]
  remaining parasite growth % (stronger effect = lower value): 110%
[2]
  activity, percent of control: 90.7%
[3]
  remaining proliferation (% of control), lower = more inhibition: 30.7%
[4]
  parasite growth, % of DMSO control: 222%
[5]
  parasite growth remaining, % of DMSO control (lower = more inhibition): 108%
[6]
  parasite growth, % of control (lower = inhibition): 77.4%
[7]
  growth, % of control: 506%

## CNC(=O)N1N=C(c2ccc(N)cc2)c2cc3c(cc2CC1C)OCO3 (stereo unspecified)
[8]
  max response: -1.27% (inactive)
[1]
  remaining parasite growth % (stronger effect = lower value): 46.2%
[2]
  activity, percent of control: 92.1%
[3]
  remaining proliferation (% of control), lower = more inhibition: 83.9%
[4]
  parasite growth, % of DMSO control: 269%
[5]
  parasite growth remaining, % of DMSO control (lower = more inhibition): 107%
[6]
  parasite growth, % of control (lower = inhibition): 67.9%
[7]
  growth, % of control: 248%

## O=c1[nH]c2ccccc2n1CCCN1CCC(n2c(=O)[nH]c3cc(Cl)ccc32)CC1
[8]
  max response: -7.84% (inactive) and 21.7% (inactive)
[4]
  parasite growth, % of DMSO control: 26.8%
[5]
  parasite growth remaining, % of DMSO control (lower = more inhibition): 52.4%
[6]
  parasite growth, % of control (lower = inhibition): 31.2%
[7]
  growth, % of control: 14%
[9]
  efficacy: 125% (inactive)
[10]
  AC50: 39.8 µM (active)
[11]
  AC50: 25.1 µM (active)
[12]
  AC50: 25.1 µM (active)
